These results are taken from PubChem BioAssay (NCATS).

The nature of test [1]: Confirmation and Secondary Assay for Modulators of Hemoglobin Beta Chain Splicing at IVS2 654 locus (AID 910).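 Further: per-well total GFP intensity by laser scanning cytometry after 2-day treatment; % of control where 0% means no effect.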 Summed up:
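HeLa cells stably carrying EGFP interrupted by mutant beta-globin IVS2-654 intron (CMV-driven) were treated with compound for 2 days at 37C; corrected splicing was scored as total peak GFP intensity per well (488 nm excitation, 500-520 nm emission).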

A short description of test [2]: Confirmation and Secondary Assay for Modulators of Hemoglobin Beta Chain Splicing at IVS2 705 locus (AID 930).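 Further: HeLa cells stably expressing the EGFP-705 splicing reporter; GFP fluorescence per well restored by corrected splicing of the IVS2-705 intron in EGFP; % of control where 0% means no effect.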 Summed up:
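Stable HeLa line with EGFP disrupted by mutant beta-globin intron 2 (705). Overnight attachment, then 2 days of compound at 37C, 5% CO2. Signal: peak GFP intensity summed over objects 5-250 µm.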

A short description of test [3]: qHTS Assay for Lipid Storage Modulators (AID 1519; calls by dose curve; on activity change, negative = inhibition: on the % scale 0 is the no-effect control and ±100 the full control effect). As to conditions: Drosophila S3 cells, BODIPY lipid droplet/cell ratio, laser cytometry, cells loaded with oleic acid; for activity change, negative = inhibition: at 57.5 µM (top of the series). The essentials:
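Cells seeded at 5,000 per well were treated with compounds over a concentration series and loaded with oleic acid (400 uM, as added). Lipid droplet fluorescence (488 nm excitation, 500-530 nm channel) was read by laser-scanning cytometry and normalized to 20 uM Triacsin C.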
For orientation: In qHTS, concentration-response curves come from the screen itself.

In test [4] the target is Ubiquitin carboxyl-terminal hydrolase 1 (Homo sapiens) (UniProt O94782). Briefly: Inhibitors of USP1/UAF1: Pilot qHTS (AID 504865).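 Further: rhodamine fluorescence freed from ubiquitin-rhodamine substrate followed over time; top concentration of the series differs between compounds; on the % scale 0 is the no-effect control and ±100 the full control effect; nearly all actives have a fitted effect of over 35% in size.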 Summed up:
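USP1/UAF1 complex (1nM) preincubated with compound 15 min at room temperature, then Ub-Rho substrate (150nM final) added. Fluorescence read kinetically at 480/540 nm, 6 reads every 60 seconds. Buffer: 50mM HEPES pH 7.8, 0.5mM EDTA, 0.1 mg/ml BSA, 1mM TCEP, 0.01% Tween-20.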

In test [5] the target is DNA dC->dU-editing enzyme APOBEC-3G (Homo sapiens) (UniProt Q9HC16). In words: qHTS for inhibitors of Vif-A3G interactions: Validation (AID 588379). Further: 0% is about no effect. Summed up: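 Yellow fluorescence (Ex 488, Em 500-530) of Vif-coexpressing HeLa A3G-eYFP cells, scanned by Acumen cytometer, reports blocked A3G degradation. Cells plated at 700/well overnight at 37 deg C before compound addition, then a further overnight compound incubation at 37 deg C.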
Chain of DNA dC->dU-editing enzyme APOBEC-3G (Homo sapiens) (Q9HC16 whole entry, looked up): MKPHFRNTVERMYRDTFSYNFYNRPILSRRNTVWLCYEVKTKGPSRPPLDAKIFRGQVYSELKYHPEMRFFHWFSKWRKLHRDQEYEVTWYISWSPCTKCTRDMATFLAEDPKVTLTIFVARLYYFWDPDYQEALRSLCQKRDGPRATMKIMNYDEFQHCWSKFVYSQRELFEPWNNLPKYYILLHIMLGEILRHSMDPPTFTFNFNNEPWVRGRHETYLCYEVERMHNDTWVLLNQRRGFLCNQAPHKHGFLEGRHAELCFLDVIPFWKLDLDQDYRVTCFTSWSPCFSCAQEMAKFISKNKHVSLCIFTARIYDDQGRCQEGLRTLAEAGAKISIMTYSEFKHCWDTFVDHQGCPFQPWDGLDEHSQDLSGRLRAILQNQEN

In test [6] the target is Cytochrome P450 3A4 (Homo sapiens) (UniProt P08684). In words: qHTS Assay for Inhibitors and Substrates of Cytochrome P450 3A4 (AID 884). Further: on the % scale 0 is the no-effect control and ±100 the full control effect; nearly all actives have a fitted effect of over 50% in size. The essentials: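 Luminescent readout of luciferin produced by CYP3A4 (20 nM) dealkylation of Luciferin-PPXE, 25 uM (its KM). NADPH-driven reaction ran 60 min at RT after 10 min compound preincubation; data scaled to 57 uM ketoconazole as 100% inhibition.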
Chain of Cytochrome P450 3A4 (Homo sapiens) (P08684 whole entry, looked up): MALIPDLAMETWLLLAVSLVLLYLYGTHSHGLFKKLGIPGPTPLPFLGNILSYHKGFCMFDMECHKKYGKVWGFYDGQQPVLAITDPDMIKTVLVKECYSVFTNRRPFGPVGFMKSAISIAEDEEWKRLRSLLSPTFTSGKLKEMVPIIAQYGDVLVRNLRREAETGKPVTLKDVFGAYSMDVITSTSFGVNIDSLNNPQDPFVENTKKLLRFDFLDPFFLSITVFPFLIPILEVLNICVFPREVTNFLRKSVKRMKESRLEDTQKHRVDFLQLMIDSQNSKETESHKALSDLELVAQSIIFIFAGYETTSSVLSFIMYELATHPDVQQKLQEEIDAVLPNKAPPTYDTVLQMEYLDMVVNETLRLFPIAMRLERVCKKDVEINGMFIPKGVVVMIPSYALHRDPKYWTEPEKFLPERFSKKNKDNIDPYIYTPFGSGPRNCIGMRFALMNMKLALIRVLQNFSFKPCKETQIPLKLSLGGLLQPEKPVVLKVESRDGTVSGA

The target is the same in test [7]. Briefly: qHTS Assay for Activators of Cytochrome P450 3A4 (AID 885). Further: nearly all actives have a fitted effect of over 65% in size. Summed up: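 CYP3A4 activity: Luciferin-PPXE O-dealkylation, 25uM substrate, 200mM KPO4, RT throughout. Read-out is luciferase luminescence; higher values reflect activation.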
The mark [8] stands for this setting: measured here: cell count channel max response.
Setting [9] is: measured here: lipid channel max response.

Inconclusive results are not listed. Active and inactive are the calls of the source. Unless noted, the call rests on the fitted dose curve; in most records, active means well fitted curve in the direction sought with a large enough effect; inconclusive means small, poorly fitted or top-dose-only effect, or another doubt; inactive means no such curve, though single readings can be large; an effect the other way counts as inactive or inconclusive.

Chain of Ubiquitin carboxyl-terminal hydrolase 1 (Homo sapiens) (O94782 whole entry, looked up): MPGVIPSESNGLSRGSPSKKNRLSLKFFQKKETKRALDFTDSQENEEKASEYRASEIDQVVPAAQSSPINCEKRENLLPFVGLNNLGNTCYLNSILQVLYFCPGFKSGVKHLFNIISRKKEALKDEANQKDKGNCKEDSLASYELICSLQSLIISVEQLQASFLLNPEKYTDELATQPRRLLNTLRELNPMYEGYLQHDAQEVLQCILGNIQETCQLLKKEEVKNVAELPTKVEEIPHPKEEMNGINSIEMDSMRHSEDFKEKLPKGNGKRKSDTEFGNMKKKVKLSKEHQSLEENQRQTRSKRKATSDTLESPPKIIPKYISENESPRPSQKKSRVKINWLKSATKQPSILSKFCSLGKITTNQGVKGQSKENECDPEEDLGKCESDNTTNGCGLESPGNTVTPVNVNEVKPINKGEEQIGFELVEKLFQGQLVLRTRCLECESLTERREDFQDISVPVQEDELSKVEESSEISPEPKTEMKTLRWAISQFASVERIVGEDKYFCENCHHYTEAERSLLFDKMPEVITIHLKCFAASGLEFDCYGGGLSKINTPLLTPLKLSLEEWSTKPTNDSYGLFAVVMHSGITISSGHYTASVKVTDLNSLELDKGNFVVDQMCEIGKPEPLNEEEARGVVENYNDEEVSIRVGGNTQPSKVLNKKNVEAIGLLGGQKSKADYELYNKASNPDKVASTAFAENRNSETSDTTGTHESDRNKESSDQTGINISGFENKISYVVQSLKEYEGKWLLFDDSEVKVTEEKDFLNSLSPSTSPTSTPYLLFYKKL

For `CC1(C)CC2C1CCC1(C)OC2(C)CCC1O` (stereo not drawn), the Potency result in test [1], in test [2] and in test [4] was “inactive” in each case. Further, the activity change, negative = inhibition in test [3] is 2.02% (inactive). Also, the max response is 12.1% in test [3] (setting [8]) and 15.9% in test [3] (setting [9]).
On to `O=C(CCc1ccc(O)cc1)c1c(O)cc(O)cc1O[C@H]1OC(CO)C(O)C(O)C1O` (stereo partly drawn), for which the Potency entry in test [1], in test [2] and in test [4] was “inactive” in each case. Further, the activity change, negative = inhibition in test [3] is 6.17% (inactive). Also, the values for the max response in test [3] (setting [8]) and in test [3] (setting [9]) were 25.3% and 27.2%, respectively.
As for `CC(=O)N[C@@H](Cc1c[nH]c2ccccc12)C(=O)O`, the Potency entry in test [1], in test [2] and in test [4] was “inactive” in each case. The activity change, negative = inhibition in test [3] was 5.86% (inactive). Besides, the max response in test [3] (setting [8]) was 17.1%; in test [3] (setting [9]) it was 24.9%.
With `C=C(C)C1CC[C@]2(CO)CC[C@@]3(C)[C@H](CCC4[C@@]5(C)CCC(O)C(C)(C)C5CC[C@@]43C)C12` (stereo partly drawn), the Potency entry in test [1], in test [2] and in test [4] was “inactive” in each case. Also, in test [3], the activity change, negative = inhibition is -2.93% (inactive). For the same molecule, the max response is -9.58% in test [3] (setting [8]) and -12.7% in test [3] (setting [9]).
For `COc1cc(O)c(C(=O)O)c(O)c1`, the Potency result in test [1], in test [2] and in test [4] was “inactive” in each case. In test [3], the activity change, negative = inhibition is 4.12% (inactive). The max response came out at 1.93% in test [3] (setting [8]) and 6.74% in test [3] (setting [9]).
For the molecule `CC(=O)OC1C[C@]2(C)C(C(C)=O)CCC2C2CCC3=CC(=O)CC[C@@]3(C)C12` (stereo partly drawn), the Potency result in test [1], in test [2] and in test [4] was “inactive” each time. Moreover, the activity change, negative = inhibition in test [3] is 9.05% (inactive). Also, the max response in test [3] (setting [8]) was 25.2%; in test [3] (setting [9]), 39.7%.
In the case of `CC(CCC(=O)O)C1CCC2C3CC[C@H]4CC(O)CC[C@@]4(C)C3CC(O)[C@]12C` (stereo partly drawn), the Potency result in test [1], in test [2] and in test [4] was “inactive” in each case. Moreover, the activity change, negative = inhibition in test [3] is 8.52% (inactive). Moreover, the max response is -1.9% in test [3] (setting [8]) and 10.5% in test [3] (setting [9]).
Regarding `CC(=O)OCC(=O)[C@@]12OC(C)(C)OC1CC1C3CC(F)C4=CC(=O)C=C[C@@]4(C)[C@@]3(F)C(O)C[C@]12C` (stereo partly drawn), the Potency result in test [1], in test [2] and in test [4] was “inactive” throughout. Also, the activity change, negative = inhibition in test [3] was 5.49% (inactive). The max response in test [3] (setting [8]) amounted to 3.91%; in test [3] (setting [9]), 12.9%.
On to `CC(=O)SC1CC2=CC(=O)CC[C@@]2(C)C2CC[C@@]3(C)[C@@H](CC[C@@]34CCC(=O)O4)C12` (stereo partly drawn), for which the Potency entry in test [1], in test [2] and in test [4] was “inactive” each time. Moreover, the activity change, negative = inhibition in test [3] was -11.4% (inactive). Further, the max response in test [3] (setting [8]) is 20.1%; in test [3] (setting [9]) it was 9.46%.
On to `Nc1nc(Cl)c2ncn(C3OC(CO)C(O)C3O)c2n1` (stereo not drawn), for which the Potency result in test [1], in test [2] and in test [4] was “inactive” in each case. In addition, in test [3], the activity change, negative = inhibition is 1.75% (inactive). Besides, the max response in test [3] (setting [8]) is -10%; in test [3] (setting [9]), -7.18%.
Take `CC(C)CCCC(C)C1CCC2C3CC(=O)[C@H]4CC(O)CC[C@]4(C)C3CC[C@@]12C` (stereo partly drawn): the Potency entry in test [1], in test [2] and in test [4] was “inactive” throughout. The activity change, negative = inhibition in test [3] is -8.35% (inactive). Further, the max response is -5.43% in test [3] (setting [8]) and -14% in test [3] (setting [9]).
Consider `COC(=O)c1c(C)cc(OC)cc1O`, for which the Potency result in test [1], in test [2] and in test [4] was “inactive” in each case. Besides, the activity change, negative = inhibition in test [3] is 8.17% (inactive). Besides, the figures for the max response in test [3] (setting [8]) and in test [3] (setting [9]) were 10% and 23.5%, respectively.
With `C[C@]12CCC3c4ccc(OS(=O)(=O)O)cc4CCC3C1CCC2=O` (stereo partly drawn), the Potency result in test [1], in test [2] and in test [4] was “inactive” in each case. For the same molecule, in test [3], the activity change, negative = inhibition is 9.98% (inactive). The max response in test [3] (setting [8]) came out at 6.42%; in test [3] (setting [9]), 22.2%.
As to `O=c1c2ccccc2oc2cc(O)c(C3COCC(CO)C(O)C(O)C3O)c(O)c12` (stereo not drawn), the activity change, negative = inhibition in test [3] was 16.5% (inactive). Also, the max response turned out to be 22.8% in test [3] (setting [8]) and 36.9% in test [3] (setting [9]). Besides, the molecule was classed as inactive in test [5].
Turning to `N=c1ccn2c(n1)O[C@@H]1[C@H](O)[C@H](CO)O[C@@H]12`, in test [6], the Potency entry was “inactive”. In addition, the activity change, negative = inhibition in test [3] is -7.95% (inactive). Further, the max response in test [3] (setting [8]) is 4.02%; in test [3] (setting [9]), -4.27%. Further, the molecule was called inactive in test [5].
With `COc1c2ccoc2nc2c(OC)c(OCC(O)C(C)(C)O)ccc12` (stereo not drawn), the Potency entry in test [7], in test [1] and in test [2] was “inactive” each time. The activity change, negative = inhibition in test [3] is 9.6% (inactive). Also, the figures for the max response in test [3] (setting [8]) and in test [3] (setting [9]) were 16.9% and 29.2%, respectively. Besides, in test [5], the molecule was classed as inactive.
Consider `CC1(C)CCC[C@]2(C)C3CC(=O)O[C@@]3(C)CC[C@H]12` (stereo partly drawn), for which the Potency entry in test [7] was “inactive”. Further, in test [3], the activity change, negative = inhibition was 5.49% (inactive). The max response in test [3] (setting [8]) is 5.53%; in test [3] (setting [9]), 11.1%. The call in test [5] was inactive.
Regarding `CC1OC(OCC2OC(Oc3c(-c4ccc(O)c(O)c4)oc4cc(O)cc(O)c4c3=O)C(O)C(O)C2O)C(O)C(O)C1O` (stereo not drawn), the activity change, negative = inhibition in test [3] was -1.77% (inactive). In addition, the figures for the max response in test [3] (setting [8]) and in test [3] (setting [9]) were -20.3% and -20.8%, respectively. Further, the result in test [5] was inactive.
For `CC(=O)OC1C[C@]2(C)[C@@H](CC(O)C3[C@]4(C)CCC(O)C(C)[C@@H]4CC[C@]32C)/C1=C(/CCC=C(C)C)C(=O)O` (stereo partly drawn), the Potency result in test [1], in test [2] and in test [4] was “inactive” each time. The activity change, negative = inhibition in test [3] was 5.26% (inactive). The max response in test [3] (setting [8]) amounted to 12.3%; in test [3] (setting [9]) it was 24.1%.
On to `C=C1CCC2C(C)(CO)C(O)CCC2(C)C1C/C=C1\C(=O)OCC1O` (stereo not drawn), for which, in test [3], the activity change, negative = inhibition was -0.167% (inactive). Further, the max response in test [3] (setting [8]) turned out to be 24.9%; in test [3] (setting [9]), 25.5%. For the same molecule, the molecule was called inactive in test [5].
